An excerpt weighted towards active compounds, which were near 1.1% of everything screened.
MBNL1 CUG block: MBNL1-poly(CUG) RNA binding inhibition; Q9NR56; Potency, µM (titrated, usually from 57.5 µM), inactives show at the top dose activity change, negative = inhibition, actives largely listed as inhibitors; TR-FRET MBNL1-His/biotin-(CUG)12 binding, 665/545 ratio; 280,000 tested, 0.036% active; active means well fitted inhibition curve with a large enough effect in the signal ratio, with a control signal flat, not every such curve was filed as active; inconclusive means small, poorly fitted or top-dose-only effect, or effect the other way, or a change in a side signal; inactive means no such curve, though single readings can be large or run the other way; the % refers to the signal ratio; further: potency means the concentration at half of the fitted maximal effect; on the % scale 0 is the no-effect control and ±100 the full control effect
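TR-FRET readout: Ex 340 nm, 665/545 nm emission ratio, normalized to buffer-only (basal) and MBNL1-(CUG)12 controls. Complex of MBNL1-His with Biotin-(CUG)12, compounds 92 nM–58 uM, incubated 60 min at room temperature.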
NPSR antag: antagonists of human neuropeptide S receptor cAMP signaling. Q6W5P4. CHO-NPSR cells, cAMP TR-FRET, antagonist mode. Potency, µM (highest dose often 38.3 µM), inactives show at the top dose activity change, negative = inhibition, hits mostly inhibitors. 220,000 tested, 1% active. AID 1461; further: potency means the concentration at half of the fitted maximal effect; on the % scale 0 is the no-effect control and ±100 the full control effect; nearly all actives have a fitted effect of over 50% in size
HTT aggregate: reduces HttQ103-GFP aggregates in PC12 cells; AID 1688; PC12 HttQ103-GFP aggregates, Acumen cytometry, 40 h; Potency, µM (titrated, usually from 46.1 µM), for inactives: at the top dose activity change, negative = inhibition, actives largely listed as inhibitors; 220,000 tested, 1.1% active; further: potency means the concentration at half of the fitted maximal effect; on the % scale 0 is the no-effect control and ±100 the full control effect; nearly all actives have a fitted effect of over 60% in size
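Steps: seed 1500 PC12 HTTQ103-GFP cells/well; add tebufenozide, 100 nM final; add compound titration; add ATPLite reagent; quantify GFP aggregates by laser scanning cytometry.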
LMNA splice mod: LMNA splicing modulation | HeLa LMNA splicing GFP/RFP minigene ratio, 48 h | Potency, µM (titrated, usually from 46.1 µM), inactives show at the highest dose ratio change, negative = inhibition, actives largely listed as inhibitors | 200,000 tested, 0.01% active | AID 1487; active means well fitted inhibition curve with a large enough effect in the signal ratio, with a control signal flat, not every such curve was filed as active; inconclusive means small, poorly fitted or top-dose-only effect, or effect the other way, or a change in a side signal; the % refers to the signal ratio; further: potency means the concentration at half of the fitted maximal effect; on the % scale 0 is the no-effect control and ±100 the full control effect
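Read-out is the ratio of GFP to DsRed2 object intensity, acquired by 488 nm laser-scanning cytometry on HeLa lamin A-EGFP minigene reporter cells. Compound incubation 48 hrs at 37 °C in Opti-MEM with 2% FBS; DMSO 0.5% final.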
HTT ATP protect: cytoprotection in Huntington HTT-Q103 PC12 cell model | PC12 HTT-Q103 induced, cytoprotection, ATP luminescence, 40 h | Potency, µM (titrated, usually from 56.4 µM), for the others: cytoprotection (ATP increase), most hits filed as activators | 230,000 tested, 0.14% active; further: potency means the concentration at half of the fitted maximal effect; % of control where 0% means no effect; nearly all actives have a fitted effect of over 45% in size
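ATP quantification (ATPlite) reports survival of PC12 cells in which tebufenozide, 100 nM final, switches on Htt exon 1 with 103 glutamines linked to GFP; compounds are titrated.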
CBFb-RUNX1 inh: inhibitors of human CBF-beta and RUNX1 interaction. AlphaScreen CBFb-His/RUNX1-biotin binding, biochemical. 230,000 tested, under 10 active. Q01196+Q13951. Potency, µM (titrated, usually from 59.8 µM), for inactives: at the highest dose activity, negative = inhibition, hits mostly inhibitors; further: % of control where 0% means no effect
Target sequence (Q01196 whole entry, looked up): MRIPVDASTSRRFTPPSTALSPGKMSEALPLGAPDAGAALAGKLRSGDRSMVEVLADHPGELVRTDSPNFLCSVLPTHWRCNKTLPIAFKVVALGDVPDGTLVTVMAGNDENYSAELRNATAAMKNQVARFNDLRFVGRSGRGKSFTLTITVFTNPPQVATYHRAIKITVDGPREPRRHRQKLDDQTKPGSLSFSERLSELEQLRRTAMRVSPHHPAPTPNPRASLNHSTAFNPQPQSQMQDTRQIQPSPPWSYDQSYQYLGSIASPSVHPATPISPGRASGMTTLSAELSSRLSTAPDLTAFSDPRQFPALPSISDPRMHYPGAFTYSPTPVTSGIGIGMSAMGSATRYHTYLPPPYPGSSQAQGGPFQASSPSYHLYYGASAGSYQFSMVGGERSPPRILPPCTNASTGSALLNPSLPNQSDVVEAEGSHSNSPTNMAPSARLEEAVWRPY
Target sequence (Q13951 whole entry, looked up): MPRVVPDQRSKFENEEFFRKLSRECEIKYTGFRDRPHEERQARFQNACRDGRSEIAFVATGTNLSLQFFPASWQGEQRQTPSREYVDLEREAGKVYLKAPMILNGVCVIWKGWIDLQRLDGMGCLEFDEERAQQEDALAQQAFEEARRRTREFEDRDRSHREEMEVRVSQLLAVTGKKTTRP
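Room-temperature protein-protein interaction test with 30 nM each of His-tagged CBF-beta and biotinylated RUNX1, 15 min with compound, then 90 min with nickel plus streptavidin beads. Signal read in AlphaScreen mode.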
The depositor's hits bear a star; u = inconclusive; x = no result given; [ ] = dose if it differs, or a comment. Unless noted, the call rests on the fitted dose curve; in most records, active means well fitted curve in the direction sought with a large enough effect; inconclusive means small, poorly fitted or top-dose-only effect, or another doubt; inactive means no such curve, though single readings can be large; an effect the other way counts as inactive or inconclusive.

SMILES	MBNL1 CUG block	NPSR antag	HTT aggregate	LMNA splice mod	HTT ATP protect	CBFb-RUNX1 inh
CC(=O)Nc1nonc1-c1nc2ccccc2n1CC1CC1	6.4%	-17.3%[46.1 µM]	7.08µM*	-4.1%	29.7%	9.3%
CC(C)n1cnc2c(N(C)c3ccccc3)nc(N(CCN(C)C)Cc3ccccc3)nc21	7.0%	10µM*	-7.8%[9.22 µM]	x	-35.7%[10 µM]	-24.4%
CCOc1cc(N2CCOCC2)c(OCC)cc1NC(=O)CC12CC3CC(CC(C3)C1)C2	-0.6%	10µM*	-0.9%	u	6.0%	0.8%
COc1ccc(C2C(C(=O)c3ccccc3)N3c4ccccc4C=CC3C2[N+](=O)[O-])cc1 (configuration not stated)	u	u	17.8µM*	x	-70.4%	-28.8%
CC1=C(C(=O)Nc2ccccc2)C(c2ccc(C)o2)n2c(s/c(=C\c3ccco3)c2=O)=N1 (configuration not stated)	13.2%	12.6µM*	u	u	-16.6%[0.074 µM]	u
Nc1ncnc(NCc2ccc(F)cc2)c1[N+](=O)[O-]	u	23.0%	u	x	-13.6%[10 µM]	4.6%
C(=C\c1ccc2ccccc2n1)/c1ccccc1	u	-42.6%	-6.2%[9.22 µM]	u	-37.8%[10 µM]	u
O=C(/C=C/c1cccc(Cl)c1)Nc1ncccn1	27.4%	5.8%	-17.8%	u	27.2%[10 µM]	-0.8%
CCOC(=O)c1sc2nc(N3CCOCC3)c3c(c2c1N)CCN(C)C3	21.8%	-0.8%[46.1 µM]	x	8.1%	0.631µM*	1.9%
CCC(=O)CC	x	x	x	x	x	15.2%
COc1cc(C)ccc1OCCOc1cc(C)ccc1Cl	-0.8%	10µM*	9.2%	-0.6%	0.4%	u
O=C1CC(N2CCN(c3ccc(Cl)c(Cl)c3)CC2)C(=O)N1 (configuration not stated)	-14.4%	18.7%[46.1 µM]	25.1µM*	u	2.7%	6.1%
O=C(Nc1ccc(Cl)cc1)/C(=C/c1ccc([N+](=O)[O-])cc1)c1nc2ccccc2s1	24.5%	-45.8%	7.08µM*	x	-196.8%	-2.7%
CC(=O)NN1C(=O)c2ccccc2NC1c1ccc([N+](=O)[O-])o1 (configuration not stated)	u	23.7%	u	x	-46.4%	-2.6%
O=C(O)c1ccc(NS(=O)(=O)c2ccc3c(c2)C(=O)c2ccccc2C3=O)cc1	u	-16.2%	-2.0%[9.22 µM]	-1.7%[46 µM]	3.9%[10 µM]	-0.7%
COc1ccc(Cl)cc1-c1n[nH]c(=S)o1	u	6.31µM*	-19.0%	-7.0%	-10.9%	14.9%
O=C(NN1C(=O)c2ccccc2NC1c1ccc([N+](=O)[O-])o1)c1ccc(Br)cc1 (configuration not stated)	u	-8.6%	u	x	6.31µM*	-5.2%
O=c1ccn([C@H]2O[C@H](CO)[C@@H](O)[C@@H]2O)c(=O)[nH]1	x	x	x	x	-15.8%	x
COC(=O)c1c(-c2ccc(C)cc2)csc1NC(=O)Cc1ccc(OC)c(OC)c1	-0.2%	u	u	u	-14.6%	-4.8%
CCC(=O)Nc1cc(ON=C(C)C)cc([N+](=O)[O-])c1	1.1%[11.5 µM]	12.2%	16.0%	u	x	4.4%
Oc1ccc(CN2CCN(Cc3ccccc3)CC2)c2cccnc12	2.9%	-26.3%[46.1 µM]	3.1%	-1.8%	-4.1%	5.7%
Cc1ccccc1OCc1nc2ccccc2c(=O)n1/N=C/c1ccco1	8.0%	-33.3%	22.4µM*	u	-25.4%[10 µM]	5.8%
CC(C)(C)OC(=O)N[C@@H](Cc1ccccc1)c1nnc(S(=O)(=O)Cc2cccc(F)c2)o1	2.3%	u	u	29.4%	6.6%[0.074 µM]	4.7%
CN1Cc2c(N3CCOCC3)nc3sc(C(=O)c4ccc(Br)cc4)c(N)c3c2CC1(C)C	u	12.6µM*	18.1%[9.22 µM]	x	-8.2%[10 µM]	-24.0%
C/C(=N\NC(N)=S)C1C2C3CC4C5CC(C42)C1C53 (configuration not stated)	-2.4%	-0.4%	-23.8%	u	11.2µM*	6.2%
SMILES	MBNL1 CUG block	NPSR antag	HTT aggregate	LMNA splice mod	HTT ATP protect	CBFb-RUNX1 inh
CSCC[C@H](NC(=O)[C@H](Cc1ccc(OS(=O)(=O)O)cc1)NC(=O)[C@@H](N)CC(=O)O)C(=O)NCC(=O)N[C@@H](Cc1c[nH]c2ccccc12)C(=O)N[C@@H](CCSC)C(=O)N[C@@H](CC(=O)O)C(=O)N[C@@H](Cc1ccccc1)C(N)=O	x	x	x	x	x	5.4%
COc1cc2nncc(SCc3ccc(Cl)c(Cl)c3)c2cc1OC	x	x	x	x	-6.2%[10 µM]	x
CC(NC(=O)c1ccccc1)(C(=O)O)C(=O)O	x	x	x	x	1.3%[10 µM]	x
CO[C@H]1/C=C/O[C@@]2(C)Oc3c(C)c(O)c4c(O)c(c(/C=N\N5CCN(C6CCCC6)CC5)c(O)c4c3C2=O)NC(=O)/C(C)=C\C=C\[C@H](C)[C@H](O)[C@@H](C)[C@@H](O)[C@@H](C)[C@H](OC(C)=O)[C@@H]1C	x	x	-31.7%	x	-65.0%	x
CC[C@H](C)[C@H](NC(=O)[C@H](Cc1ccc(O)cc1)NC(=O)[C@@H]1CCCN1C(=O)[C@H](CCCCN)NC(=O)[C@@H](N)CCCCN)C(=O)N[C@@H](CC(C)C)C(=O)O	x	x	x	x	x	2.6%
CCCCCCNC(=O)N[C@H](C(=O)NCCC[C@H]1CN2C(=NC[C@H]2C)N1CCC(c1ccccc1)c1ccccc1)C(C)O (some centres not stated)	-5.8%	10µM*	-31.7%[9.22 µM]	x	-9.5%[10 µM]	-5.2%
COc1cccc(N(Cc2nnc3n2CCCCC3)C(=O)Nc2cccc(Cl)c2)c1	x	x	x	8.9%[46 µM]	x	x
O=C(C1CCC(Cn2c(=O)c3sccc3n(Cc3ccc(F)cc3)c2=O)CC1)N1CCOCC1 (configuration not stated)	x	x	x	-4.5%[46 µM]	x	x
CCn1cc(C2=NOC(C(=O)Nc3c(C)nn(Cc4ccc(F)cc4)c3C)C2)c(C)n1 (configuration not stated)	-4.3%	-11.1%[46.1 µM]	-28.3%	-13.0%	-3.0%	7.8%
COc1ccc(N=Nc2ccc(O)c3ncccc23)cc1	8.2%	-12.6%	-18.9%[9.22 µM]	x	-32.6%[10 µM]	1.5%
Cc1cccc(NC2=C/C(=N/S(=O)(=O)c3cccs3)c3ccccc3C2=O)c1	u	5.01µM*	14.3%	u	x	17.6%
OCCCCCNc1ncnc2ccccc12	-2.8%	6.7%[46.1 µM]	7.94µM*	u	29.3%[10 µM]	7.6%
CC(=O)NC1=C(NC2CCS(=O)(=O)C2)C(=O)c2ccccc2C1=O (configuration not stated)	u	19.0%	-9.6%	u	-33.6%[10 µM]	3.4%
Cc1ccc(/C=[N+](\[O-])c2ccc(N(C)C)cc2)c2nsnc12	u	u	11.2µM*	u	-161.7%	u
COc1cccc(CS(=O)(=O)c2nnnn2-c2ccccc2)c1	x	x	x	x	u	-8.0%
CCC(Sc1nc(-c2ccccc2)[nH]c1S(=O)(=O)c1ccc(C)cc1)C(=O)O (configuration not stated)	x	x	x	0.9%[46 µM]	x	x
CC(C)[C@H](NC(=O)OC(C)(C)C)c1nnc(S(=O)(=O)Cc2c(F)cccc2Cl)o1	-8.7%	12.6µM*	10µM*	u	-115.4%	1.6%
CN(C1=C(NC(=O)c2ccccc2)C(=O)c2ccccc2C1=O)C1CCS(=O)(=O)C1 (configuration not stated)	x	u	22.4µM*	u	-9.2%[10 µM]	3.9%
Cc1cc(C)c(S(=O)(=O)/N=C2\C=C(NS(=O)(=O)c3ccccc3)C(=O)c3ccccc32)c(C)c1	11.7%	x	x	x	x	x

Bioassay records deposited in PubChem BioAssay by National Center for Advancing Translational Sciences (NCATS).
